Experimental data as given in the supplement of paper PMC8975748.
Structures can show the parent of a compound that is named as a salt.

Each molecule was assayed on Saccharomyces cerevisiae BY4741 SeMeCo community (assay: z-score of prototroph abundance vs DMSO median; higher = larger share of this subpopulation than in DMSO controls). Conditions: 10 µM; 24 h; SM minimal medium; subpopulation (auxotrophy): Prototroph.
Protocol: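 Fluorescent four-plasmid SeMeCo (self-establishing metabolically cooperating S. cerevisiae BY4741 community; plasmids pH-mRuby2, pL-mWasabi, pU-eCFP, pM-TagRFP657) was grown 24 h in minimal SM medium with each Selleck FDA-approved drug at 10 µM in 384-well plates. Cells were fixed and imaged by high-content confocal microscopy. For each auxotrophic subpopulation (and the prototroph), a z-score gives the deviation from the DMSO vehicle-control population median.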
With `Cc1cc(C)nc(O)n1.O=C(Nc1ccc([N+](=O)[O-])cc1)Nc1ccc([N+](=O)[O-])cc1` [Nicarbazin] the “z-score of prototroph abundance” value was 0.74.
`Clc1ccc2c(N3CCN(CCCN4CCN(c5ccnc6cc(Cl)ccc56)CC4)CC3)ccnc2c1` [Piperaquine phosphate] was tested, and the “z-score of prototroph abundance” value was -0.69.
`CCN[C@@H]1C[C@H](N)[C@@H](O[C@H]2OC(CN)=CC[C@H]2N)[C@H](O)[C@H]1O[C@H]1OC[C@](C)(O)[C@H](NC)[C@H]1O` [Netilmicin Sulfate] was tested, and the “z-score of prototroph abundance” value was -0.66.
With `C[C@H]1COc2c(N3CCN(C)CC3)c(F)cc3c(=O)c(C(=O)O)cn1c23` [Levofloxacin hydrate] the “z-score of prototroph abundance” value was -1.38.
With `C[C@]12CC[C@@H]3c4ccc(OS(=O)(=O)O)cc4CC[C@H]3[C@@H]1CCC2=O` [Estropipate] the “z-score of prototroph abundance” value was 0.59.
For `CC(=O)O[C@H]1C[C@@]2(C)[C@@H](C[C@@H](O)[C@H]3[C@@]4(C)CC[C@@H](O)[C@@H](C)[C@@H]4CC[C@@]32C)/C1=C(\CCC=C(C)C)C(=O)O` [Fusidate Sodium], the “z-score of prototroph abundance” value was -0.65.
In the case of `C[C@@H]1CC(=O)NN=C1c1ccc(NN=C(C#N)C#N)cc1` [Levosimendan], the “z-score of prototroph abundance” value is reported as -0.07.
`COc1cccc2c1C(=O)c1c(O)c3c(c(O)c1C2=O)CC(O)(C(=O)CO)CC3OC1CC(N)C(O)C(C)O1` (stereo not given) [Doxorubicin (Adriamycin) HCl] was tested, and the “z-score of prototroph abundance” value was -3.54.
`CC/C(=C(/CC)c1ccc(O)cc1)c1ccc(O)cc1` [Diethylstilbestrol] was tested, and the “z-score of prototroph abundance” value was 1.5.
`Cc1c(C)c2c(c(C)c1O)CCC(C)(CCCC(C)CCCC(C)CCCC(C)C)O2` (stereo not given) [Vitamin E] was tested, and the “z-score of prototroph abundance” value was 0.82.
In the case of `CCN1CCCC1CNC(=O)c1cc(S(N)(=O)=O)ccc1OC` (stereo not given) [Sulpiride], the “z-score of prototroph abundance” value is reported as 0.51.
`CCOC(=O)C1=C(C)NC(C)=C(C(=O)OC)C1c1cccc([N+](=O)[O-])c1` (stereo not given) [Nitrendipine] was tested, and the “z-score of prototroph abundance” value was 0.18.
With `CCOc1cc(N)c([N+](=O)[O-])cc1C(=O)NC1CCN(CC2CC=CCC2)CC1` (stereo not given) [Cinitapride Hydrogen Tartrate] the “z-score of prototroph abundance” value was -1.19.
In the case of `C[C@]1(COc2ccc(N3CCC(Oc4ccc(OC(F)(F)F)cc4)CC3)cc2)Cn2cc([N+](=O)[O-])nc2O1` [Delamanid], the “z-score of prototroph abundance” value is reported as -0.2.
For `COC(=O)C1=C(C)NC(C)=C(C(=O)OCCN2CCN(C(c3ccccc3)c3ccccc3)CC2)C1c1cccc([N+](=O)[O-])c1` (stereo not given) [Manidipine], the “z-score of prototroph abundance” value was -1.43.
With `COc1ccc(NS(=O)(=O)c2ccc(N)cc2)nn1` [Sulfamethoxypyridazine] the “z-score of prototroph abundance” value was 0.98.
For `O=C(NCCO[N+](=O)[O-])c1cccnc1` [Nicorandil], the “z-score of prototroph abundance” value was 0.69.
`O=C(CCCN1CCN(c2ccccn2)CC1)c1ccc(F)cc1` [Azaperone] was tested, and the “z-score of prototroph abundance” value was -0.1.
With `CCOc1ccc2ccccc2c1C(=O)N[C@@H]1C(=O)N2[C@@H]1SC(C)(C)[C@@H]2C(=O)O` [Nafcillin Sodium] the “z-score of prototroph abundance” value was 0.32.
In the case of `C=CC(C)(O)CCC=C(C)C` (stereo not given) [Linalool], the “z-score of prototroph abundance” value is reported as -0.57.
For `O=C1CN(/N=C/c2ccc(-c3ccc([N+](=O)[O-])cc3)o2)C(=O)N1` [Dantrolene sodium], the “z-score of prototroph abundance” value was 2.09.
With `O=C1CN2Cc3c(ccc(Cl)c3Cl)N=C2N1` [Anagrelide HCl] the “z-score of prototroph abundance” value was 0.08.
For `CN1CCOC(c2ccccc2)c2ccccc2C1` (stereo not given) [Nefopam HCl], the “z-score of prototroph abundance” value was 0.32.
With `NNc1nncc2ccccc12` [Hydralazine HCl] the “z-score of prototroph abundance” value was 0.63.
For `Cn1c(=O)c2[nH]cnc2n(C)c1=O` [Aminophylline], the “z-score of prototroph abundance” value was -0.44.
With `NC[C@@H]1O[C@H](O[C@H]2[C@@H](O)[C@H](O[C@@H]3[C@@H](O)[C@H](N)C[C@H](N)[C@H]3O[C@H]3O[C@H](CO)[C@@H](O)[C@H](O)[C@H]3N)O[C@@H]2CO)[C@H](N)[C@@H](O)[C@@H]1O` [Paromomycin Sulfate] the “z-score of prototroph abundance” value was -0.33.
With `CC1=C(C(=O)OCCN(Cc2ccccc2)c2ccccc2)C(c2cccc([N+](=O)[O-])c2)C(P2(=O)OCC(C)(C)CO2)=C(C)N1` (stereo not given) [Efonidipine] the “z-score of prototroph abundance” value was -1.56.
For `COc1ccc(CC2c3cc(OC)c(OC)cc3CC[N+]2(C)CCC(=O)OCCCCCOC(=O)CC[N+]2(C)CCc3cc(OC)c(OC)cc3C2Cc2ccc(OC)c(OC)c2)cc1OC` (stereo not given) [Atracurium Besylate], the “z-score of prototroph abundance” value was -0.17.
For `CCOC(=O)c1ccc(N)cc1` [Benzocaine hydrochloride], the “z-score of prototroph abundance” value was -0.32.
For `CC[C@H](C)C(=O)O[C@H]1C[C@H](O)C=C2C=C[C@H](C)[C@H](CC[C@@H](O)C[C@@H](O)CC(=O)O)[C@H]21` [Pravastatin], the “z-score of prototroph abundance” value was -1.08.
With `Cc1ccc(Cl)c(Nc2ccccc2C(=O)O)c1Cl` [Meclofenamate Sodium] the “z-score of prototroph abundance” value was 1.11.
With `CC[C@H]1OC(=O)[C@H](C)[C@@H](O[C@H]2C[C@@](C)(OC)[C@@H](O)[C@H](C)O2)[C@H](C)[C@@H](O[C@@H]2O[C@H](C)C[C@H](N(C)C)[C@H]2O)[C@](C)(O)C[C@@H](C)CN(C)[C@H](C)[C@@H](O)[C@]1(C)O` [Azithromycin Dihydrate] the “z-score of prototroph abundance” value was -0.48.
For `C#C[C@]1(O)CC[C@H]2[C@@H]3CCC4=Cc5oncc5C[C@]4(C)[C@H]3CC[C@@]21C` [Danazol], the “z-score of prototroph abundance” value was 0.
With `CCn1cc(C(=O)O)c(=O)c2cc(F)c(N3CCNC(C)C3)c(F)c21` (stereo not given) [Lomefloxacin HCl] the “z-score of prototroph abundance” value was -1.02.
In the case of `CC(C)c1nc(N(C)S(C)(=O)=O)nc(-c2ccc(F)cc2)c1/C=C/[C@@H](O)C[C@@H](O)CC(=O)O` [Rosuvastatin], the “z-score of prototroph abundance” value is reported as -2.69.
`CN(C)CCC=C1c2ccccc2C(C)(C)c2ccccc21` [Melitracen hydrochloride] was tested, and the “z-score of prototroph abundance” value was 1.
For `Cc1ccc(-c2ncc(Cl)cc2-c2ccc(S(C)(=O)=O)cc2)cn1` [Etoricoxib], the “z-score of prototroph abundance” value was -0.04.
For `CNCC[C@H](Oc1cccc2ccccc12)c1cccs1` [Duloxetine], the “z-score of prototroph abundance” value was 0.49.
In the case of `CC1=C(C(=O)O)N2C(=O)[C@@H](NC(=O)[C@H](N)c3ccc(O)cc3)[C@H]2SC1` [Cefadroxil hydrate], the “z-score of prototroph abundance” value is reported as 0.8.
In the case of `CNCC[C@H](Oc1cccc2ccccc12)c1cccs1` [Duloxetine HCl], the “z-score of prototroph abundance” value is reported as 0.65.
